Legend:
[1] = target: T1, Serine/threonine-protein kinase Sgk3 (Homo sapiens) (UniProt Q96BR1); settings: at 1 µM
T1 sequence (whole entry): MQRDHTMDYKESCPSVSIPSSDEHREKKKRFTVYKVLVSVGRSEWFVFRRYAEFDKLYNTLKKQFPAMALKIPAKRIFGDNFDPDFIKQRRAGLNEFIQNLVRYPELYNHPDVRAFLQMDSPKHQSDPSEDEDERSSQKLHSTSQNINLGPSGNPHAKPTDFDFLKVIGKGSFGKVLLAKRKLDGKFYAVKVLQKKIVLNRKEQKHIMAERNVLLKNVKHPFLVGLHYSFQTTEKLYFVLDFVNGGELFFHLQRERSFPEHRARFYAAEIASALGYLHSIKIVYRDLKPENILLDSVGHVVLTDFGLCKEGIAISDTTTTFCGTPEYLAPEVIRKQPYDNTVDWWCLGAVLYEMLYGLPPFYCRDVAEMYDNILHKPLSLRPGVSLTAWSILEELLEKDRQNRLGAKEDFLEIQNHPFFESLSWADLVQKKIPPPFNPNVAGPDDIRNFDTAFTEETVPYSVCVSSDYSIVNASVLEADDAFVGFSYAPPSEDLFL

[2] = target: T2, Serine/threonine-protein kinase Sgk2 (Homo sapiens) (UniProt Q9HBY8); settings: at 1 µM
T2 sequence (whole entry): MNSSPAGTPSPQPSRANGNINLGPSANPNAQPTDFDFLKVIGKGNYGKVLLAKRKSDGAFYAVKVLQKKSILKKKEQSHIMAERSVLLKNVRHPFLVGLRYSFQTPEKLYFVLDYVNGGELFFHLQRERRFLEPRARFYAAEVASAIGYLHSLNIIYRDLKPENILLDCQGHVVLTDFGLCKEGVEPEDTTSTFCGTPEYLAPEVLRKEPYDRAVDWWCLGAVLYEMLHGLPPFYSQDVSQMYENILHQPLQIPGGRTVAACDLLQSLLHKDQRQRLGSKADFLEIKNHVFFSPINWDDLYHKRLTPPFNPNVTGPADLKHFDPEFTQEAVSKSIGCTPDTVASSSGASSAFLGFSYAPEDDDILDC

[3] = target: T2, Serine/threonine-protein kinase Sgk2 (Homo sapiens); settings: at 10 µM
[4] = target: T1, Serine/threonine-protein kinase Sgk3 (Homo sapiens); settings: at 10 µM
[5] = target: Serine/threonine-protein kinase SIK1 (Homo sapiens) (UniProt P57059); settings: at 1 µM
[6] = target: Serine/threonine-protein kinase SIK1 (Homo sapiens) (UniProt P57059); settings: at 10 µM
[7] = target: SRSF protein kinase 1 (Homo sapiens) (UniProt Q96SB4); settings: at 10 µM
[8] = target: SRSF protein kinase 2 (Homo sapiens) (UniProt P78362); settings: at 1 µM
[9] = target: SRSF protein kinase 2 (Homo sapiens) (UniProt P78362); settings: at 10 µM
[10] = target: Serine/threonine-protein kinase 33 (Homo sapiens) (UniProt Q9BYT3); settings: at 1 µM
[11] = target: Serine/threonine-protein kinase 33 (Homo sapiens) (UniProt Q9BYT3); settings: at 10 µM
[12] = target: Serine/threonine-protein kinase PLK2 (Homo sapiens) (UniProt Q9NYY3); settings: at 1 µM
[13] = target: Serine/threonine-protein kinase PLK2 (Homo sapiens) (UniProt Q9NYY3); settings: at 10 µM
[14] = target: Tyrosine-protein kinase SYK (Homo sapiens) (UniProt P43405); settings: at 1 µM
[15] = target: Tyrosine-protein kinase SYK (Homo sapiens) (UniProt P43405); settings: at 10 µM
[16] = target: T3, Mitogen-activated protein kinase kinase kinase 7 (Homo sapiens) (UniProt O43318); settings: at 1 µM
T3 sequence (whole entry): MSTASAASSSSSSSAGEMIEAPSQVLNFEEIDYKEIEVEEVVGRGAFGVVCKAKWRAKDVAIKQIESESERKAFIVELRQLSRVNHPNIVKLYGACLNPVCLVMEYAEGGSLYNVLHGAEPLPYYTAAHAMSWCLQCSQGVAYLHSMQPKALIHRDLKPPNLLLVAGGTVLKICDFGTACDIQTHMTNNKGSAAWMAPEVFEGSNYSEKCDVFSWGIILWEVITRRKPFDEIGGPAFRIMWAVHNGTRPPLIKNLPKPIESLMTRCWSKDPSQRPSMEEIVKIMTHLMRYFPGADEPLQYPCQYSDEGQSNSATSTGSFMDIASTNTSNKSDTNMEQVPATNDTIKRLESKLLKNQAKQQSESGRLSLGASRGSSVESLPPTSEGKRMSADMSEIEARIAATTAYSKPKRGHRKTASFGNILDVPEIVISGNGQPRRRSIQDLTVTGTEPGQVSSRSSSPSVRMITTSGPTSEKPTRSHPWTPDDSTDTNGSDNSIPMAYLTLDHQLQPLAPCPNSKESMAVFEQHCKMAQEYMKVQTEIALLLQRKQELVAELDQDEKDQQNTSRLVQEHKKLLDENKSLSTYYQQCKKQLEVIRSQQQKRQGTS

[17] = target: T3, Mitogen-activated protein kinase kinase kinase 7 (Homo sapiens); settings: at 10 µM
[18] = target: T4, Serine/threonine-protein kinase TAO1 (Homo sapiens) (UniProt Q7L7X3); settings: at 1 µM
T4 sequence (whole entry): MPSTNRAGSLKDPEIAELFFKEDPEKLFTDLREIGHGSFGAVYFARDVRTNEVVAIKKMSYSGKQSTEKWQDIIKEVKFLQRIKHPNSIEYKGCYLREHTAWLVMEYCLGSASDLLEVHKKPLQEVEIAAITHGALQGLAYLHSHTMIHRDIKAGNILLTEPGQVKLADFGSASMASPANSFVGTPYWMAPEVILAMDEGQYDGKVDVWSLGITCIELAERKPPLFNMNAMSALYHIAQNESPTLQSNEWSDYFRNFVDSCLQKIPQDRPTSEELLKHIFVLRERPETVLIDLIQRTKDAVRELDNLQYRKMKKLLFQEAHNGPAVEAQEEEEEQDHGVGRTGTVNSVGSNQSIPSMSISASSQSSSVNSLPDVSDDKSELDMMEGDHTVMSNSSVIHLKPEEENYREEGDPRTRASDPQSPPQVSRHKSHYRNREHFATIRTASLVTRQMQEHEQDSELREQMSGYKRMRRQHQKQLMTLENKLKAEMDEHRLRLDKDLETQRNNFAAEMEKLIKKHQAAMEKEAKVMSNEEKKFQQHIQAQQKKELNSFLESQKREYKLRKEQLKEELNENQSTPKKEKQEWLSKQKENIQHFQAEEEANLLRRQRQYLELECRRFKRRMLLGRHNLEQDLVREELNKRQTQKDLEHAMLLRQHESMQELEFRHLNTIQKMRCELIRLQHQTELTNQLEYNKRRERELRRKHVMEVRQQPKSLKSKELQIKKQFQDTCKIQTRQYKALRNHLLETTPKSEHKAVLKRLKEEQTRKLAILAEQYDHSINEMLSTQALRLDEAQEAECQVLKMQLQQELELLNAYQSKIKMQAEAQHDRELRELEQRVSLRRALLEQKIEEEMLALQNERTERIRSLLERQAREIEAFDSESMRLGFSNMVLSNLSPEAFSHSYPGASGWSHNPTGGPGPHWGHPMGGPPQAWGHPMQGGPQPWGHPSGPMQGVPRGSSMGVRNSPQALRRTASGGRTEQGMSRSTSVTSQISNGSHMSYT

[19] = target: T4, Serine/threonine-protein kinase TAO1 (Homo sapiens); settings: at 10 µM
[20] = target: SRSF protein kinase 1 (Homo sapiens) (UniProt Q96SB4); settings: at 1 µM

SRSF protein kinase 1 (Homo sapiens), sequence (Q96SB4 whole entry): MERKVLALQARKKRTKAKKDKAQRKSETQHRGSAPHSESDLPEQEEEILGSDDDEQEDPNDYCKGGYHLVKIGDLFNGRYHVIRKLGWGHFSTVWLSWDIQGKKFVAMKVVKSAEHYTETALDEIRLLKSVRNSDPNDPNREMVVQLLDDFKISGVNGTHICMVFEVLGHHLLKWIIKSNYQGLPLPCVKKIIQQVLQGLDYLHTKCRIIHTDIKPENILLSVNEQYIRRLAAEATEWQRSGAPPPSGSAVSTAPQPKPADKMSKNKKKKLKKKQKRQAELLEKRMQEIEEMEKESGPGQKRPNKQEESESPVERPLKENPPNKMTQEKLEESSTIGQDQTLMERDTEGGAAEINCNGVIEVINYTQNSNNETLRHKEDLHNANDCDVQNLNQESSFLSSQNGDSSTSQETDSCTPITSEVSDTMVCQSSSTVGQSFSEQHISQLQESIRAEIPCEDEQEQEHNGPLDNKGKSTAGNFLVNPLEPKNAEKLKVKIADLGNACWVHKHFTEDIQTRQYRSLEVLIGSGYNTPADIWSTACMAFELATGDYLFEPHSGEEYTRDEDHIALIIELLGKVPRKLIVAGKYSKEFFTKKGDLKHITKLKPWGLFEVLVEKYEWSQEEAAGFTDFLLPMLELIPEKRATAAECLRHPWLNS
Serine/threonine-protein kinase 33 (Homo sapiens), sequence (Q9BYT3 whole entry, looked up): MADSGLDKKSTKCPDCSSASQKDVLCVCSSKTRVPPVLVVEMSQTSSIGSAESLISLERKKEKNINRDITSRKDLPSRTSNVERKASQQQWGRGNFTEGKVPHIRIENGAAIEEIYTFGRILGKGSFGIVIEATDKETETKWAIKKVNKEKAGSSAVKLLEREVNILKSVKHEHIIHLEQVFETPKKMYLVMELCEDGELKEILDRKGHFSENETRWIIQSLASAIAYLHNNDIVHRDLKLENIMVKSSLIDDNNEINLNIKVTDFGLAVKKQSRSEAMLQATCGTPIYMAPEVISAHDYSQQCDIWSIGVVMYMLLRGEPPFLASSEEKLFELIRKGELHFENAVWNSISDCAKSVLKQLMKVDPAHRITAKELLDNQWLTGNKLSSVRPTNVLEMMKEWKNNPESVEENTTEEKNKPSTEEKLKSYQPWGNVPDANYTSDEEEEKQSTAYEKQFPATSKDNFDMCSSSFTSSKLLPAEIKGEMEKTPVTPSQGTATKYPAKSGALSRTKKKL
SRSF protein kinase 2 (Homo sapiens), sequence (P78362 whole entry, looked up): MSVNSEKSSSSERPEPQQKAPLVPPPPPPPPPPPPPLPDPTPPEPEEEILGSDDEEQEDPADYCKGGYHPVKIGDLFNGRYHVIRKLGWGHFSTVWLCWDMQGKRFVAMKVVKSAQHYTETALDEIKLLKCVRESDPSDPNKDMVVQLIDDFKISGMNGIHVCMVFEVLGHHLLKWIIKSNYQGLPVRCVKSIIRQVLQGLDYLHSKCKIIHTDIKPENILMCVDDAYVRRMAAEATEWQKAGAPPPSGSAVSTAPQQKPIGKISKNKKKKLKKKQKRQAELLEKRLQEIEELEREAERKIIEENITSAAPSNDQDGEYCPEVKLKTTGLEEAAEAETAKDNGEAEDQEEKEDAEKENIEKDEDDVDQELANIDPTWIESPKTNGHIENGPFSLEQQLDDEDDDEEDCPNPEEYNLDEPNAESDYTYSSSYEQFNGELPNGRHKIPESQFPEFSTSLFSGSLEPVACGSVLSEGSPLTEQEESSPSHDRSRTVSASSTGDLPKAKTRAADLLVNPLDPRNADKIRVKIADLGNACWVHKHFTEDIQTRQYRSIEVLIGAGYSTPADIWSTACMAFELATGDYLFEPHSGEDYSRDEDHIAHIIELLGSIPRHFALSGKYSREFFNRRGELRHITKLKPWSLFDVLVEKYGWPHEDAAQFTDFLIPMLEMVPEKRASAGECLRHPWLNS
Serine/threonine-protein kinase SIK1 (Homo sapiens), sequence (P57059 whole entry): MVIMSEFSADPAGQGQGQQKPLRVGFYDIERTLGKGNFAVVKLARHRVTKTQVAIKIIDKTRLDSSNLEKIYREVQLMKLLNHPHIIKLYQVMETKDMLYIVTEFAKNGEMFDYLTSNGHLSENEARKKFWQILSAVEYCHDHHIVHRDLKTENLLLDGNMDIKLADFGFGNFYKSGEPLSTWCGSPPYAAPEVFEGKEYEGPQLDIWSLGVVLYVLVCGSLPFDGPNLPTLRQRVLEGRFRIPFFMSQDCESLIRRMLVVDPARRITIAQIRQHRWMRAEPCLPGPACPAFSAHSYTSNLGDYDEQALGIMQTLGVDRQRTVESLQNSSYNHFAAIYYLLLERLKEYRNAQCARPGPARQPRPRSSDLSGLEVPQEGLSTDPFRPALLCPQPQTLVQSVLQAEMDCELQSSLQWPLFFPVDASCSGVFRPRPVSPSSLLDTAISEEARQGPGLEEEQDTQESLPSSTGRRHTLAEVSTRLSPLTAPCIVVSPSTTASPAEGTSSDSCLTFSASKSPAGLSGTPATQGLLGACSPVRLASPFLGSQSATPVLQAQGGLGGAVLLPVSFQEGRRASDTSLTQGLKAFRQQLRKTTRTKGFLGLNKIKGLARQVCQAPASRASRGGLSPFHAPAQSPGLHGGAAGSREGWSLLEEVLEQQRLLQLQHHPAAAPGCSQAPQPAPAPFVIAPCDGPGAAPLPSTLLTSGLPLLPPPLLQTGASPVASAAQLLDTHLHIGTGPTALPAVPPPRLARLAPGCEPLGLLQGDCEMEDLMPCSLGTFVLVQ
Serine/threonine-protein kinase PLK2 (Homo sapiens), sequence (Q9NYY3 whole entry, looked up): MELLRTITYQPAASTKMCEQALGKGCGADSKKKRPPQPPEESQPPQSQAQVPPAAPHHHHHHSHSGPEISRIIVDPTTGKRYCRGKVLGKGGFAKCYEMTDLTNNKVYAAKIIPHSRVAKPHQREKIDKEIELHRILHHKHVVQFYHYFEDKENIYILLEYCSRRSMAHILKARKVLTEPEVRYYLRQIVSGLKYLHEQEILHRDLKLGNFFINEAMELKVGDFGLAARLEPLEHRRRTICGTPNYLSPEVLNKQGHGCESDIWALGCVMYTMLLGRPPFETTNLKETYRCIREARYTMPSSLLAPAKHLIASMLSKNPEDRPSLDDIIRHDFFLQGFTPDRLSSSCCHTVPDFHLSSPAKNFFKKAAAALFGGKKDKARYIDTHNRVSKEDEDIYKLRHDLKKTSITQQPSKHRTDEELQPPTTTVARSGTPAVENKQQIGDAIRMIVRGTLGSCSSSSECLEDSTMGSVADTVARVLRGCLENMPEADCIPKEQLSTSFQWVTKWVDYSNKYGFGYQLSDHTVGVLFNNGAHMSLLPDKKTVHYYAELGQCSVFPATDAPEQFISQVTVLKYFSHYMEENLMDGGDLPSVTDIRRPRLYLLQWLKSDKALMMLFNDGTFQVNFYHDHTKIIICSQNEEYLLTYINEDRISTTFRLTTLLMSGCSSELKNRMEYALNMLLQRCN

O=C1NC(=O)/C(=C\c2ccc3nccnc3c2)S1 gave a residual activity [1] of 114%.
CC[n+]1c(/C=C/N(C)c2ccccc2)n(-c2ccccc2)c2ccc(-c3nc4ccccc4s3)cc21 showed a residual activity [1] of 99%.
Work on O=C1Nc2cc(Br)ccc2/C1=C1/Nc2ccccc2/C1=N\O yielded a residual activity [1] of 86%.
Compound CCn1cnc2c(Nc3cccc(Cl)c3)nc(N[C@@H]3CCCC[C@@H]3N)nc21 has a residual activity [2] of 97%, a residual activity [3] of 65% and a residual activity [4] of 59%. For the same compound, the residual activity [5] was 20%, the residual activity [6] was 0% and the residual activity [7] was 39%. For the same compound, the residual activity [8] was 69%, the residual activity [9] was 32% and the residual activity [10] was 87%. The residual activity [11] was 42%, the residual activity [12] was 92% and the residual activity [13] was 54%. The residual activity [14] was 99%, the residual activity [15] was 57% and the residual activity [16] was 89%. For the same compound, the residual activity [17] was 65%, the residual activity [18] was 68% and the residual activity [19] was 15%.
With Nc1nc(Nc2ccc(S(N)(=O)=O)cc2)nn1C(=S)Nc1c(F)cccc1F the residual activity [1] was 88%.
O=c1[nH]c2ccccc2n1C1CCN(Cc2ccc(-c3nc4cc5[nH]cnc5cc4nc3-c3ccccc3)cc2)CC1 was tested, and the residual activity [2] was 100%, the residual activity [3] was 74% and the residual activity [1] was 94%. It also gave a residual activity [4] of 81%, a residual activity [5] of 115% and a residual activity [6] of 44%. The residual activity [20] was 80%, the residual activity [7] was 97% and the residual activity [8] was 99%. For the same compound, the residual activity [9] was 80%, the residual activity [10] was 100% and the residual activity [11] was 95%. The residual activity [12] was 91%, the residual activity [13] was 92% and the residual activity [14] was 125%. It also gave a residual activity [15] of 76%, a residual activity [16] of 97% and a residual activity [17] of 96%. For the same compound, the residual activity [18] was 102% and the residual activity [19] was 65%.
In the case of N#C/C(=C(\N)Sc1ccc(N)cc1)c1ccccc1C(F)(F)F, the residual activity [1] is reported as 102%.
COc1ccc(OC)c2c(=S)c3ccccc3[nH]c12 showed a residual activity [1] of 112%.
In the case of O=c1cc(-c2cccc3c2Sc2ccccc2S3)oc(N2CCOCC2)c1, the residual activity [1] is reported as 101%.
O=C1Nc2ccc3ncsc3c2/C1=C/c1c[nH]cn1 was tested, and the residual activity [2] was 12%, the residual activity [3] was 5% and the residual activity [1] was 73%. The residual activity [4] was 21%, the residual activity [5] was 49% and the residual activity [6] was 43%. For the same compound, the residual activity [20] was 102%, the residual activity [7] was 101% and the residual activity [8] was 104%. It also gave a residual activity [10] of 62%, a residual activity [11] of 25% and a residual activity [12] of 49%. The residual activity [13] was 17%, the residual activity [14] was 101% and the residual activity [15] was 53%. The residual activity [16] was 16%, the residual activity [17] was 1% and the residual activity [18] was 11%. For the same compound, the residual activity [19] was 0%.
In the case of C[S+]([O-])c1ccc(-c2nc(-c3ccc(F)cc3)c(-c3ccncc3)[nH]2)cc1 (stereo not given), the residual activity [2] is reported as 114%, the residual activity [3] is reported as 81% and the residual activity [1] is reported as 120%. The residual activity [4] was 101%, the residual activity [5] was 132% and the residual activity [6] was 93%. For the same compound, the residual activity [20] was 112%, the residual activity [7] was 109% and the residual activity [8] was 112%. For the same compound, the residual activity [10] was 106%, the residual activity [11] was 109% and the residual activity [12] was 116%. For the same compound, the residual activity [13] was 103%, the residual activity [14] was 112% and the residual activity [15] was 101%. For the same compound, the residual activity [16] was 106%, the residual activity [17] was 101% and the residual activity [18] was 100%. For the same compound, the residual activity [19] was 77%.
O=C1NC(=O)c2c1c1c3ccccc3[nH]c1n1cncc21 was tested, and the residual activity [1] was 87%.
In the case of Cn1cc(/C=C2\C(=O)Nc3ccc(S(N)(=O)=O)cc32)c2ccccc21, the residual activity [1] is reported as 112%.

Source: ChEMBL document CHEMBL2218924, “A broad activity screen in support of a chemogenomic map for kinase signalling research and drug discovery” (Biochem J, 2013)
